# Assay results reported in ChEMBL document CHEMBL1201862, “PubChem BioAssay data set” (2004).
# Values joined by “and” are separate entries in the source; they are usually repeats but may differ in a detail not shown here. Equal entries are not always repeated. Hit rate of the full screen: of about 400,000 compounds, about 2,100 (0.53%) were called active. About 14% were inconclusive and are not listed. The rule behind the calls is not given here. The full list was thinned out, with actives kept by preference.
# Molecular target: Ataxin-2 (Homo sapiens) (UniProt Q99700)
# Sequence (Q99700 whole entry): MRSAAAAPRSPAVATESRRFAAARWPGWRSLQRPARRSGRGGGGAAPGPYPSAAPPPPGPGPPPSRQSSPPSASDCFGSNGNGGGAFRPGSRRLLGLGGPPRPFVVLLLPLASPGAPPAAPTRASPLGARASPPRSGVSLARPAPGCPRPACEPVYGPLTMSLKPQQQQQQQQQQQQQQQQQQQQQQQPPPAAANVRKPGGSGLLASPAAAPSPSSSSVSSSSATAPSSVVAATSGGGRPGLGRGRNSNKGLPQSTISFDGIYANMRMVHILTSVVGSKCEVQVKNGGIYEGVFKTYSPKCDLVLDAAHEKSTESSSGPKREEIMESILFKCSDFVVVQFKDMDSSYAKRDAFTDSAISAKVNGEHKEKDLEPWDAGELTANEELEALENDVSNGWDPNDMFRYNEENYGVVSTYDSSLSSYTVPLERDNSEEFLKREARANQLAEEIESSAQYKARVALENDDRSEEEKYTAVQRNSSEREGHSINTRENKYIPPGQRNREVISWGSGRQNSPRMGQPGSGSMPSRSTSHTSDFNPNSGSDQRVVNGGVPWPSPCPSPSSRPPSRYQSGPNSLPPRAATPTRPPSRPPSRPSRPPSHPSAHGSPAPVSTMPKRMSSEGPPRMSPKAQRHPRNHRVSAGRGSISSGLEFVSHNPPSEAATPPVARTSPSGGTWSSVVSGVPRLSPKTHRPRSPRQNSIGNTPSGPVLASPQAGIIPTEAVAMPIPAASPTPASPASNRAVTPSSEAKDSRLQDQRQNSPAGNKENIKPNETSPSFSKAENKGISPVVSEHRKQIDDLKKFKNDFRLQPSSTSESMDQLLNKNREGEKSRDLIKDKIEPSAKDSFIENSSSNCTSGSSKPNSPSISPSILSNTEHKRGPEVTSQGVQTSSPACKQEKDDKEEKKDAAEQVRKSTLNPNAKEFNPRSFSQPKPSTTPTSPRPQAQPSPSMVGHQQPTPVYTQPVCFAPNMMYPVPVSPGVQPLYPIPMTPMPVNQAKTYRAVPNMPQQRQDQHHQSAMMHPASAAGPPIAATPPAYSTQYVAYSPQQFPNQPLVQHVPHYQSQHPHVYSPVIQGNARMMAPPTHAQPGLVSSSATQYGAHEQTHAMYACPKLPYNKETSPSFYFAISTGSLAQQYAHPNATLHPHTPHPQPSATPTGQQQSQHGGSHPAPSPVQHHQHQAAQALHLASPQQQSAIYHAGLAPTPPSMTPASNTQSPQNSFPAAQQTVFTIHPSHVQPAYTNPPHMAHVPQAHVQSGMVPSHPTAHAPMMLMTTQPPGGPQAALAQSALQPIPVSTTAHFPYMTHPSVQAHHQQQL
# Assay: qHTS for Inhibitors of ATXN expression.
# Format: functional
row,Structure (SMILES),Potency
1,Nc1c(C(=O)CSc2nnc(Nc3ccc(F)cc3)s2)c(=O)[nH]c(=O)n1C1CC1,inactive
2,Cc1nc2c(S(=O)(=O)c3ccccc3)cnn2c(C)c1C,inactive
3,CCOC(=O)C1(C)C(=O)CC2c3nc4ccccc4cc3CN2C1=O (stereo not given),inactive
4,O=C1C=C(N2CCCCC2)c2ccccc2C1=O,18.9 µM (active)
5,CC(C)(C)C(=O)Oc1ccc2cc(-c3ccc4ccccc4n3)c(=O)oc2c1,inactive
6,O=C(CN1C(=O)NC2(CCCCC2)C1=O)Oc1ccc2ccc(=O)oc2c1,inactive
7,O=S(=O)(Nc1ccc(Cl)cc1)c1ccc(N2CCOCC2)c(NC(=S)NC2CC2)c1,inactive
8,CCOC(=O)/C=C/C(=O)Nc1ccc(S(=O)(=O)Nc2nccs2)cc1,inactive
9,O=C(Cc1ccccc1C(=O)O)Nc1cccc2ccccc12,inactive
10,COc1ccc(-c2cc(CNC(=O)CCl)on2)cc1,15.8 µM (active)
11,CN(C)CCN/C=C1/C(=O)N(Cc2ccc3c(c2)OCO3)C(=O)c2ccccc21,inactive
12,CCN(CC)c1ccc(-n2nc3cc(C)c(NC(=O)c4ccccc4F)cc3n2)cc1,inactive
13,Cc1c(Cc2ccccc2)c(NCCCO)n2c(nc3ccccc32)c1C#N,inactive
14,COc1ccccc1NC(=O)Nc1nnc(Cc2ccc(F)cc2)s1,inactive
15,Oc1ccc(-c2nccc(-c3ccc(Cl)cc3)n2)cc1,inactive
16,CN(Cc1ccccc1)C(NC(=O)c1ccco1)C(Cl)(Cl)Cl (stereo not given),inactive
17,O=C(N/N=C/c1ccc2nccnc2c1)c1ccc(Br)cc1,inactive
18,CCOc1ccc(S(=O)(=O)N(CC)CC(=O)N2CCCC2)cc1C,inactive
19,CCn1nc(NC(=O)C2CCCO2)c2cc3cccc(C)c3nc21 (stereo not given),inactive
20,COc1cc(C2CC(c3cccnc3)=NN2c2ccc(F)cc2)cc(OC)c1OC (stereo not given),inactive
21,CCCCCn1c(N)c(C#N)c2nc3ccccc3nc21,inactive
22,O=C(CO)N/N=C/c1c2ccccc2cc2ccccc12,inactive
23,CCCn1nc(NC(=O)CC)c2cc3cccc(C)c3nc21,inactive
24,Nc1c(C(=O)Nc2ccc(F)cc2)sc2nc(-c3ccco3)ccc12,inactive

row,Structure (SMILES),Potency
1,CN(C1CCCCC1)S(=O)(=O)c1ccc(SCC(=O)C(C)(C)C)nc1,inactive
2,O=C(N/C(=C/c1ccccc1Cl)C(=O)N1CCCC1)c1ccccc1,inactive
3,O=C(/C=C/c1ccc(N2CCC(c3ccccc3)=N2)cc1)c1ccccc1,inactive
4,O=C1c2c(O)ccc(O)c2C(=O)c2c(NCCNCCO)ccc(NCCNCCO)c21,2.99 µM (active) and 20 µM (active)
5,CS(=O)(=O)c1nc([N+](=O)[O-])nn1CCCc1ccccc1,39.8 µM (active)
6,CCCCCCc1cc2cc(-c3nnc(-c4ccc(C)cc4)o3)c(=O)oc2cc1O,inactive
7,COc1ccccc1NC(=O)c1sc2nc(-c3ccco3)ccc2c1N,inactive
8,CN(C(=O)CSc1nnc(-c2cccs2)n1N)c1ccccc1,inactive
9,Cc1c(O)ccc2cc(S(=O)(=O)c3ccccc3)c(=O)oc12,inactive
10,O=C(Cn1c(SCC(=O)Nc2ccc(F)cc2)nc2ccccc21)NCc1ccccc1Cl,39.8 µM (active)
11,N#CC1=C(N)Oc2ccc3ccccc3c2C1c1cccnc1 (stereo not given),12.6 µM (active)
12,COc1ccc(-c2cc3ccc(O)c(CN4CCC(C)CC4)c3oc2=O)cc1OC,inactive
13,COc1ccc(-c2nc3ccc(C(=O)NCC(OC)OC)cc3nc2-c2ccc(OC)cc2)cc1,inactive
14,O=C(C1=C(c2ccccc2)C(=O)c2ccccc2C1=O)c1ccccc1,7.08 µM (active)
15,Cc1ccc2nc(N3CCN(CCO)CC3)nc(-c3ccccc3)c2c1,inactive
16,COc1cccc(C2=CC(c3ccccc3F)n3ncc(C(=O)Nc4ccc(F)cc4)c3N2)c1 (stereo not given),inactive
17,CCCS(=O)(=O)c1ccc(COC(=O)c2cccc(NC(=O)C(C)C)c2)cc1,inactive
18,NS(=O)(=O)c1ccc(NC(=O)COC(=O)COc2cccc(C(F)(F)F)c2)cc1,inactive
19,CC(C)N1C/C(=C/c2ccsc2)C(=O)/C(=C/c2ccsc2)C1,39.8 µM (active)
20,CCn1cc(C(=O)N(C)Cc2ccc(OC(F)F)cc2)c(=O)c2ccc(C)nc21,inactive
21,Cc1cccn2c(=O)c3cc(C(=O)NCC4CCCO4)c(=N)n(CCc4ccccc4)c3nc12 (stereo not given),inactive
22,O=C(Nc1cccc(-c2csc(Nc3ccc(Cl)cc3)n2)c1)c1cc([N+](=O)[O-])cc(C(F)(F)F)c1,35.5 µM (active)
23,COc1ccc(/C=N/OCC(=O)N=Nc2c(O)[nH]c3ccc(Br)cc23)cc1,inactive
24,NNC(=O)c1sc(-c2ccccc2)cc1N,inactive

row,Structure (SMILES),Potency
1,CC(C)C(=O)Nc1ccc(C(=O)N/N=C/c2cc(Br)cc(Br)c2O)cc1,inactive
2,Cn1c(=O)c2nc3ccc(NC(=O)C(F)(F)F)cc3nc2n(C)c1=O,inactive
3,CC(C)n1nc(C(=O)NNC(=O)c2ccc(OC(F)F)cc2)c2ccccc2c1=O,inactive
4,CC(C)(C)c1ccc(C(O)c2nc(-c3ccccc3Cl)c[nH]2)cc1 (stereo not given),39.8 µM (active)
5,COc1ccc2c(c1)C(=O)N(c1ccc(C)cc1C)C(=O)C2,35.5 µM (active)
6,CN(C(=O)/C=C/c1ccc([N+](=O)[O-])s1)c1ccccc1,33.6 µM (active)
7,Cc1cccc2c3nc4ccccc4nc3n(C)c12,inactive
8,Cc1ccccc1Nc1nc(N)nc(CN(C)Cc2ccccc2Cl)n1,inactive
9,Nc1cccc(N2C(=O)c3cccc4c(N)ccc(c34)C2=O)c1,inactive
10,c1cc(SC2CCCCC2)cc(-c2nc3cnccn3c2NC2CCCCC2)c1,inactive
11,Cc1cc(C)n(-c2ccc(C(=O)Nc3ccc(C)c(S(=O)(=O)N4CCOCC4)c3)cc2)n1,12.6 µM (active)
12,C[C@H](NC(=O)c1[nH]cnc1C(=O)NCc1ccc(CNC(=O)OC(C)(C)C)cc1)C(=O)OCc1ccccc1,25.1 µM (active)
13,CCCCN(C)CC(O)Cn1cc(/C=C/C(=O)c2ccc(C)cc2)c2ccccc21 (stereo not given),inactive
14,CCn1c(=N)c(C(=O)NCC2CCCO2)cc2c(=O)n3cc(C)ccc3nc21 (stereo not given),inactive
15,Nc1cc(C(F)(F)F)cc([N+](=O)[O-])c1N,inactive
16,O=C(CCNC(=O)c1ccccc1)Nc1nc2ccccc2s1,inactive
17,COc1ccc2cc(-c3cc(C(=O)OCC(=O)NC4CCS(=O)(=O)C4)c4ccccc4n3)ccc2c1 (stereo not given),inactive
18,O=C(NCCCNC(=O)c1cnccn1)c1ccc(Br)cc1,inactive
19,O=C(CN(C(=O)CNC(=O)c1cccs1)c1ccccc1)NC1CCCCC1,inactive
20,COC(=O)c1c(NC(=O)c2ccc(N(C)S(=O)(=O)c3ccc(C)cc3)cc2)sc2c1CCCC2,inactive
21,O=C(O)c1ccccc1-c1ccc(/C=C/c2cc(C(F)(F)F)nc(O)n2)o1,inactive
22,CN(CC(=O)Nc1cccc(C#N)c1)Cc1ccc(Cl)cc1,inactive
23,COc1ccc(-n2c(NC(=O)c3ccco3)c(C#N)c3nc4ccccc4nc32)cc1,inactive
24,NC(=O)c1c(NC(=O)C2COc3ccccc3O2)sc2c1CCN(Cc1ccccc1)C2 (stereo not given),inactive

row,Structure (SMILES),Potency
1,Cc1ccc(Cc2cnc(NC(=O)/C(C#N)=C/c3ccc(-c4ccc([N+](=O)[O-])cc4)o3)s2)cc1,22.4 µM (active)
2,COc1ccccc1Cc1c(C2CCCCC2)nc2ccc(Br)cn12,17.8 µM (active)
3,O=C1OCc2ccc(NS(=O)(=O)c3ccc(C(F)(F)F)cc3)cc21,inactive
4,Cc1[nH]c2ccccc2c1C(O)CN1CCC2(CC1)OCCO2 (stereo not given),inactive
5,COc1cccc(-n2cnnc2SCC(=O)NC2CC2)c1,inactive
6,CCn1c(=N)c(C(=O)NCc2ccccc2)cc2c(=O)n3cc(C)ccc3nc21,inactive
7,COc1ccc(C)cc1Nc1n[n+](-c2ccccc2)c(-c2c(OC)ccc3ccccc23)s1,20 µM (active)
8,CSc1nc(Nc2ccc(F)cc2)cc(-c2ccccc2)n1,22.4 µM (active)
9,CC(=O)NC(Cc1ccccc1C)C(=O)NC1CCN(C(=O)NCc2ccccc2)CC1 (stereo not given),inactive
10,CC(C)=Cc1c(O)n2ccccc2nc1=O,inactive
11,CCN(CCNCC(O)COc1ccccc1C(C)C)c1cccc(C)c1 (stereo not given),39.8 µM (active)
12,CCN(CC)CCOc1ccc2c(c1)C(=NNC(=O)c1ccccn1)c1cc(OCCN(CC)CC)ccc1-2,39.8 µM (active)
13,CCN(CC)c1ccc2c(C)c(-c3ccc(N)cc3)c(=O)oc2c1,inactive
14,Cc1ccc2nc3c(cc(C(=O)NCC4CCCO4)c(=N)n3C3CCCC3)c(=O)n2c1 (stereo not given),inactive
15,O=C(CSc1cccc2cccnc12)N/N=C/c1cccnc1,39.8 µM (active)
16,O[C@H]1C[C@H](c2ccc(Cl)cc2)N(Cc2cccs2)C[C@@H]1n1cc(-c2ccc(F)cc2)nn1,25.1 µM (active)
17,Cc1noc(/C=C/Nc2ccc(F)cc2F)c1[N+](=O)[O-],inactive
18,COc1ccc2nc(NCCN=C(S)NCCCN3CCOCC3)c(C#N)cc2c1,inactive
19,COC(=O)c1sc(-c2ccc(Cl)cc2)cc1NC(=O)/C=C/C(=O)O,28.2 µM (active)
20,C=CC[C@H](CC(=O)N(CCO)Cc1ccccc1)C(=O)N[C@H](COC(=O)[C@@H](CC=C)CC(=O)OC(C)(C)C)c1ccccc1,35.5 µM (active)
21,O=C(NCc1csc(-c2cccs2)n1)c1cccc(Cl)c1,inactive
22,COc1ccc(CCn2c(C)cc(C(=O)CCl)c2C)cc1OC,39.8 µM (active)
23,Cc1ccc2[nH]c(SCC(=O)Nc3ccc(C(N)=O)cc3)nc2c1,inactive
